TDP1 block = TDP1 (human) enzyme inhibition | Q9NUW8 | Potency, µM (highest dose often 130 µM), for inactives: at the highest dose activity change, negative = inhibition, usual class: inhibitors | recombinant TDP1, AlphaScreen DNA substrate cleavage | AID 485290 | actives 0.28% (n = 350,000); note: nearly all actives have a fitted effect of over 40% in size
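E. coli-derived human Tdp1, 1 nM final. Cpd preinc 15 min RT; substrate 15 nM final, 5 min RT; AS bead mix 10 ug/ml final, 10 min RT. Signal loss = tyrosine-FITC cleavage. No-enzyme wells = max signal.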
GLS inh = glutaminase GLS (human) inhibition; GLS enzymatic activity, qHTS titration; Potency, µM (top dose mostly 45.5 µM), inactives show at the highest dose activity change, negative = inhibition, usual class: inhibitors; actives 0.21% (n = 410,000); AID 624170
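Enzyme dispensed in phosphate buffer (45 mM, pH 8.2, 0.02% Tween-20), compounds pinned in, then 1 mM L-glutamine solution and the glutamate oxidase–HRP–Amplex Red mix added; fluorescence read immediately and again after 30 min at room temperature.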
RECQ1 helicase = blocks DNA unwinding by human RECQ1. P46063. RECQ1 DNA unwinding, red fluorescence kinetic read. Potency, µM (top dose mostly 57.3 µM), inactives show at the highest dose activity, negative = inhibition, hits mostly inhibitors. actives 0.54% (n = 240,000). AID 2549;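 note: plate controls were vehicle for no effect and no enzyme for full effect; nearly all actives have a fitted effect of over 30% in size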
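RECQ1T1 50 nM; forked duplex (20 bp + 30-nt ss tails) 200 nM, ATP 2 mM final; pH 8.0, 2 mM MgCl2, 2.5 ug/ml poly(dI-dC); 15 min compound preincubation; discontinuous kinetic read over 2 h at RT.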
BLM inh = blocks DNA unwinding by human BLM helicase; P54132; recombinant BLM DNA unwinding, fluorescence dequenching; Potency, µM (titrated, usually from 56.1 µM), without a hit: at the highest dose activity change, negative = inhibition, most hits filed as inhibitors; actives 0.2% (n = 350,000);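 note: plate controls were vehicle for no effect and no enzyme for full effect; nearly all actives have a fitted effect of over 35% in size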
PGK inhibitor = inhibitors of T. brucei phosphoglycerate kinase; actives 0.043% (n = 380,000); P07378; PGK/GAPDH coupled, Kinase-Glo luminescence, 60 min; AID 602233; Potency, µM (top dose mostly 57.5 µM), for the others: top-dose activity change, negative = inhibition, most hits filed as inhibitors; note: nearly all actives have a fitted effect of over 60% in size
Target sequence (P07378 whole entry, looked up): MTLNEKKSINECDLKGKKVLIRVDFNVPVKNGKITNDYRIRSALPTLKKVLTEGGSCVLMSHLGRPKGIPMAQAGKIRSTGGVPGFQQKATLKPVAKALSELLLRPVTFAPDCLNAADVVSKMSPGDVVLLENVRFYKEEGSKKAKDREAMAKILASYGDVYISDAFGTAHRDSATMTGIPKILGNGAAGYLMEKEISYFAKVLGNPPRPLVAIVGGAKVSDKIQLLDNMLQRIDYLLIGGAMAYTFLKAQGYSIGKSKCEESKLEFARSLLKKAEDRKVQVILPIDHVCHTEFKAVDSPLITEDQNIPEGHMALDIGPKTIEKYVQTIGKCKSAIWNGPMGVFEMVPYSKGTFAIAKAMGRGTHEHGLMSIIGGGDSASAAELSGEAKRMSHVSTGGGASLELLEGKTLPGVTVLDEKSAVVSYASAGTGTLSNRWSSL
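Luminescent ATP detection (Kinase-Glo Plus) follows a 60-minute room-temperature incubation, with wells lacking PGK as controls. Buffer: 100 mM TEA (pH 7.6), 5 mM MgCl2, 0.01% Tween-20. Coupling enzyme GAPDH (100 nM final) supplies unstable 1,3-BPG in-well.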
APE1 inh = APE1 (human) endonuclease inhibition. actives 0.35% (n = 350,000). recombinant APE1, TAMRA/BHQ-2 abasic DNA cleavage fluorescence. P27695. Potency, µM (titrated, usually from 65.8 µM), inactives show top-dose activity change, negative = inhibition, most hits filed as inhibitors;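 note: plate controls were vehicle for no effect and reference inhibitor for full effect; nearly all actives have a fitted effect of over 55% in size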
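Measures dequenching upon AP-site incision of a 5'-TAMRA/3'-BHQ-2 THF-containing duplex, 50 nM; human APE1 0.75 nM after 15 min room-temperature exposure to compound; kinetic three-point read at one-minute spacing.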
* marks the source's active call; other numbers are inactive results; i = inactive; ? = inconclusive; / = not tested or not shown; ! = not confirmed by another sample; [ ] = remark or other dose. Only some compounds are listed: those with a hit (about 0.85% of all), similar ones and a draw of the others. Calls come from the whole dose curve; as a rule, active = well fitted curve in the direction sought with a large enough effect; inconclusive = small, poorly fitted or top-dose-only effect, or another doubt; inactive = no such curve, though single readings can be large; an effect the other way counts as inactive or inconclusive. Unless noted, % is set by controls: 0 for no effect and ±100 for the full control effect; potency is the fitted concentration of half-maximal effect.

SMILES	TDP1 block	GLS inh	RECQ1 helicase	BLM inh	PGK inhibitor	APE1 inh
O=C(O[C@@H]1Cc2c(O)cc(O)cc2O[C@@H]1c1cc(O)c(O)c(O)c1)c1cc(O)c(O)c(O)c1	/	/	3.2µM*	-5%	/	0.89µM*
COc1c(C(C)(C)C)cc([N+](=O)[O-])c(C)c1[N+](=O)[O-]	17%	/	-5%	/	/	1%
CCOP(=S)(OCC)Oc1nc(Cl)c(Cl)cc1Cl	50µM*!	-2%	-3%	-2%	-12%	27%
CCC12CCN(Cc3ccc(F)cc3)CC1Oc1c(O)cccc12 (centres undefined)	/	/	/	/	/	20%
CC[C@@H](O)C(C[C@@H](C)N(C)C)(c1ccccc1)c1ccccc1	/	13%[99.4 µM]	/	/	/	/
N/C(=N\N=C/c1ccc(-c2ccc(O)c(C(=O)O)c2)o1)N[N+](=O)[O-]	2.8µM*	-21%	13µM*	52%	10µM*	7.9µM*
N#CC1=C(N)Oc2c(c(=O)oc3ccccc23)C1c1ccc([N+](=O)[O-])o1 (centres undefined)	?	50%	i	-3%	-13%	35µM*
CCON=C(CC)C1=C(O)CC(c2c(C)cc(C)cc2C)CC1=O (centres undefined)	/	1%[99.4 µM]	/	/	/	/
Cc1ccccc1N1C(=O)/C(=C/c2ccco2)C(=O)NC1=S	/	/	/	0.89µM*	/	0.075µM*
CCCCCCCCOC(=O)c1ccccc1C(=O)OCCCCCCCC	2%	-10%	5%	1%	/	4%
O=C1NC(=O)N(c2ccccc2)C(=O)/C1=C\c1ccc([N+](=O)[O-])o1	/	/	-25%	35%	/	?
Cc1cc(/C=C2\C(=O)NC(=O)N(c3ccccc3F)C2=O)c(C)n1-c1cc(C(=O)O)cc(C(=O)O)c1	/	5µM*	/	44%	11µM*	11µM*
COC[C@H]1OC(=O)c2coc3c2[C@@]1(C)C1=C(C3=O)[C@H]2CCC(=O)[C@@]2(C)C[C@H]1OC(C)=O	13%[56.1 µM]	/	13µM*	1%	/	-9%
CO/C1=C\C(C)=C\[C@@H](C)[C@@H](O)[C@@H](C)C/C(C)=C/C=C/[C@H](OC)[C@@H]([C@@H](C)[C@@H](O)[C@H](C)[C@@]2(O)C[C@@H](O)[C@H](C)C(C(C)C)O2)OC1=O (some centres undefined)	16%	/	i	-13%	/	?
CCCCN1C(=O)/C(=C/c2ccc(N(C)C)cc2)C(=O)N(Cc2ccco2)C1=O	6%	2%	28µM*	?	-5%	?
O=[N+]([O-])c1ccc(N2CCCCCC2)c2nonc12	/	5%	/	-22%	2%	-55%
Cn1ncnc2c(=O)n(C)c(=O)nc1-2	6%	-9%	?	1.1µM*	?	?
C[C@@H]1CC[C@@]2(OC1)O[C@H]1[C@@H](O)[C@H]3[C@@H]4CC[C@H]5C[C@@H](O[C@@H]6O[C@H](CO)[C@H](O[C@@H]7O[C@H](CO)[C@@H](O)[C@H](O[C@@H]8OC[C@@H](O)[C@H](O)[C@H]8O)[C@H]7O[C@@H]7O[C@H](CO)[C@@H](O)[C@H](O[C@@H]8O[C@H](CO)[C@@H](O)[C@H](O)[C@H]8O)[C@H]7O)[C@H](O)[C@H]6O)[C@H](O)C[C@]5(C)[C@H]4CC[C@]3(C)[C@H]1[C@@H]2C	14%	/	-9%	/	/	14%
CCOc1ccc(N2C(=O)/C(=C\c3cccs3)C(=O)NC2=S)cc1	4%	-11%	-21%	-4%	-7%	-6%
Cc1ccc(-c2nc3c(=O)n(C)c(=O)nc-3n(C)n2)cc1	3%	/	/	/	/	/
Cc1ccc(OP(=O)(Oc2ccc(C)cc2)Oc2ccc(C)cc2)cc1	-10%	/	-1%	/	/	-7%
CCNC1(c2cccs2)CCCCC1=O (centres undefined)	/	/	/	/	/	5%[21 µM]
Nc1ccccc1-c1ccccc1	14%	/	-3%	/	/	4%
C[C@]12CC[C@@H]3c4ccc(OC(=O)N(CCCl)CCCl)cc4CC[C@@H]3[C@H]1CC[C@@H]2OP(=O)(O)O	/	-15%	/	/	/	/
Nc1c(C(=O)NCCN2CCOCC2)c2nc3ccccc3nc2n1Cc1ccccc1	1%	-11%	-11%	-8%	-7%	-11%
SMILES	TDP1 block	GLS inh	RECQ1 helicase	BLM inh	PGK inhibitor	APE1 inh
C/C1=C/C(=O)O[C@@H]2C[C@@H](CC[C@H](C)/C=C\CC1)O[C@@](O)(C1CSC(=O)N1)C2 (some centres undefined)	3%	/	11%	-2%	/	-5%
NC1CCCC[C@H]1N (some centres undefined)	8%	/	-8%	-5%	/	-3%
Cc1cccc(N2C(=O)NC(=O)/C(=C\c3ccc4c(c3)CCCN4Cc3ccccc3)C2=O)c1	5%	-13%	32µM*	-24%	0%	11%
CN1C(=O)[C@]23CC4=CC=C[C@H](O)[C@H]4N2C(=O)[C@@]1(CO)SS3	6%	/	9%	-2%	/	-2%
O=[N+]([O-])c1cc(-c2ccc([As](=O)(O)O)cc2)ccc1[As](=O)(O)O	35µM*	/	-4%	-4%	/	?
CCCCN1C(=O)/C(=C\c2ccco2)C(=O)N(CCc2ccccc2)C1=O	11%	0%	32µM*	?	-14%	?
CN(C)[C@@H]1C(=O)C(C(N)=O)=C(O)[C@@]2(O)C(=O)C3=C(O)c4c(O)cccc4[C@@](C)(O)C3[C@H](O)C12 (some centres undefined)	/	10µM*!	/	/	-30%	-39%
ClC[C@H]1CO1 (tested in a mixture with another compound)	/	-5%	/	/	/	/
Oc1cccc(Cl)c1	4%	/	-10%	/	/	1%
CCOc1ccc(N2C(=O)/C(=C/c3ccco3)C(=O)NC2=S)cc1	/	1.8µM*	/	?	?	21µM*
CCn1c(SCC(=O)Nc2nncs2)nnc1-c1ccco1	-1%[0.0935 µM]	-11%	/	-4%	-8%	64%
O=C(O)c1ccccc1-c1ccc(C=C2C(=O)N(c3ccccc3)C(=S)N(c3ccccc3)C2=O)o1	/	8.9µM*	/	-7%	-7%	20%
CCCCOC(=O)c1ccccc1C(=O)OCc1ccccc1	40µM*!	9%	-1%	/	-6%	37%
COC[C@H]1OC(=O)c2coc3c2[C@@]1(C)C1=C(C3=O)C2CCC(=O)[C@@]2(C)C[C@H]1OC(C)=O (some centres undefined)	12%[56.1 µM]	/	35µM*	3%	/	?
C/C=C1/C[C@@H](C)[C@](O)(CO)C(=O)OCC2=CCN3CC[C@@H](OC1=O)C23 (some centres undefined)	0%	/	22µM*	-1%	/	?

Screens: PubChem BioAssay, National Center for Advancing Translational Sciences (NCATS)
